TDP43 rescue: qHTS of TDP-43 Inhibitors. 410,000 tested, 1.8% active. TDP-43 expressing yeast growth rescue, BacTiter-Glo, 24 h. Potency, µM (doses to about 46.1 µM), most hits filed as activators; also: nearly all actives have a fitted effect of over 50% in size
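Readout is BacTiter-Glo luminescence of cell growth, so inhibitors register as activators. TDP-43-expressing yeast at OD600=0.02 in galactose medium, after raffinose pregrowth to mid-log, were incubated with compound for 24 hr at 30 deg C.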
aSyn yeast inh: qHTS of alpha-syn Inhibitors. Yeast expressing alpha-synuclein, growth rescue, BacTiter-Glo, 24 h. Potency, µM (highest dose often 46.1 µM), most hits filed as activators. 370,000 tested, 0.14% active. AID 652106, 2013; also: nearly all actives have a fitted effect of over 65% in size
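Screening used galactose-induced yeast with toxic alpha-synuclein levels, exposed to compound for 24 hr at 30 deg C. Cell growth, read with BacTiter-Glo luminescence, gave the measured signal.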
Abeta yeast res: qHTS for compounds that reverse cellular toxicity of Amyloid beta (A-beta) peptide in yeast: Primary Screen; 410,000 tested, 0.063% active; yeast expressing A-beta42, growth rescue, OD600, 48 h; response scale: 0% DMSO, 100% iron-clioquinol control; Potency, µM (series often up to 46.1 µM), most hits filed as activators; also: nearly all actives have a fitted effect of over 55% in size
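Yeast A-beta toxicity model in growth medium with pinned compounds, 48 h at 30 C; growth read as absorbance at 600 nm. Normalized to FeCl3/clioquinol equimolar mix (positive) and DMSO (negative).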
FUS yeast rescue: qHTS for Suppressors of FUS Proteinopathy: Primary screen using FUS-linked yeast assay | S. cerevisiae FUS-expressing, growth rescue, OD600, 24 h | Potency, µM (series often up to 76.6 µM), usual class: activators | 390,000 tested, 0.24% active | AID 1347120, 2019; also: nearly all actives have a fitted effect of over 55% in size
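Restored growth of FUS-toxic S. cerevisiae, read as 600 nm absorbance after 24 h at 30C in galactose medium (starting OD 0.005). Controls CP55940 and DMSO.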
Hits are given with their value; ! = a repeat was not active. Only some compounds are listed: those with a hit (about 2.1% of all), similar ones and a draw of the others. Calls follow the shape of the dose curve; as a rule, active = well fitted curve in the direction sought with a large enough effect; inconclusive = small, poorly fitted or top-dose-only effect, or another doubt; inactive = no such curve, though single readings can be large; an effect the other way counts as inactive or inconclusive.

How did CCc1nn(CCCC(=O)NCc2ccc(OC(C)C)cc2)c(=O)c2cc3occc3n12 do in these assays?
TDP43 rescue: inactive; aSyn yeast inh: inactive; Abeta yeast res: inactive; FUS yeast rescue: 31.6µM!

What do the screens show for `COC(=O)c1cc(-c2ccc(C)c(C)c2)c(=O)n2c1CCC2`?
FUS yeast rescue: inactive

How did Cc1ccc2oc(=O)c3cnn(CC(=O)N4CCN(c5cc(Cl)ccc5C)CC4)c3c2c1 do in these assays?
TDP43 rescue: inactive; Abeta yeast res: inactive; FUS yeast rescue: inactive

How did CC(C(=O)NCc1ccc2c(c1)OCO2)N1c2cccc3cccc(c23)S1(=O)=O (centres undefined) do in these assays?
TDP43 rescue: 13µM; aSyn yeast inh: inactive; Abeta yeast res: inactive; FUS yeast rescue: inactive

Results for Cc1ccc(-n2c3c(c(=O)[nH]c2=O)C(NC(=O)C(C)(C)C)(C(F)(F)F)C(=O)N3)cc1 (centres undefined) ?
TDP43 rescue: inactive; Abeta yeast res: inactive; FUS yeast rescue: inactive

What do the screens show for `Cc1ccc(NC(=O)COc2ccccc2C(=O)Nc2ccccc2)cc1`?
aSyn yeast inh: inactive

What do the screens show for `Nc1ccc(C#Cc2ccccc2)cc1`?
TDP43 rescue: 14.1µM; aSyn yeast inh: inactive; Abeta yeast res: inactive; FUS yeast rescue: inactive

What do the screens show for `CCOc1ccc(CCN2C(=S)N([C@@H](Cc3ccccc3)CN3CCCC3CN3C(=S)NC[C@@H]3Cc3ccccc3)C[C@@H]2Cc2ccc(O)cc2)cc1` (some centres undefined)?
TDP43 rescue: inactive; aSyn yeast inh: inactive; Abeta yeast res: inactive; FUS yeast rescue: 11µM

Results for Cn1c(SCc2ccc(Br)cc2)nnc1-c1cccs1 ?
TDP43 rescue: 14µM; aSyn yeast inh: inactive; Abeta yeast res: inactive; FUS yeast rescue: inactive

Results for COc1ccc(C=C2CS(=O)(=O)CC(=Cc3ccc(OC)cc3)C2=O)cc1 ?
TDP43 rescue: inconclusive; aSyn yeast inh: 13µM; Abeta yeast res: inactive; FUS yeast rescue: inactive

What do the screens show for `c1ccc(-c2ccnc3nc(N4CCN(c5ccccc5)CC4)nn23)cc1`?
TDP43 rescue: 13µM; aSyn yeast inh: inactive; Abeta yeast res: inactive; FUS yeast rescue: inactive

What do the screens show for `O=C(Nc1ccc(Cl)c(C(F)(F)F)c1)c1ccncc1`?
TDP43 rescue: 10µM; aSyn yeast inh: inactive; Abeta yeast res: inactive; FUS yeast rescue: inactive

Results for CC(C)[C@H](NC(=O)OC(C)(C)C)C(=O)N1CCC(Oc2cccnc2)CC1 ?
FUS yeast rescue: inactive

What do the screens show for `CC(C)CC(COCc1ccc(Cl)cc1)N1CCN(C(=O)c2ccc(Cl)cc2Cl)CCC1=O` (centres undefined)?
TDP43 rescue: 25.1µM; aSyn yeast inh: inconclusive; Abeta yeast res: inactive; FUS yeast rescue: inconclusive

Results for C#CCOCCOCCOCCNc1nc(N2CCN(C(=O)CCCCCCCCCCNC(=O)[C@@H](CCC(=O)O)n3cc(CCCCCN)nn3)CC2)nc(N2CCN(C(=O)CCCCCCCCCCNC(=O)[C@H]([C@@H](C)CC)n3cc(CCCCCN)nn3)CC2)n1 ?
TDP43 rescue: inactive; aSyn yeast inh: inactive; Abeta yeast res: inactive; FUS yeast rescue: inconclusive

What do the screens show for `COc1cccc(-n2cnnn2)c1`?
TDP43 rescue: inactive; aSyn yeast inh: inactive; Abeta yeast res: inactive; FUS yeast rescue: inactive

What do the screens show for `Cc1ccc(C(=O)/C=C/NNC(=O)c2ccccc2O)cc1`?
TDP43 rescue: inactive; aSyn yeast inh: inactive; Abeta yeast res: inactive; FUS yeast rescue: inactive

Results for O=C(CSc1nc(=O)n(Cc2ccncc2)c2c1CCC2)Nc1ccc(F)cc1F ?
TDP43 rescue: inactive; Abeta yeast res: inactive; FUS yeast rescue: inactive

How did C=CCn1c(O)c(N=NC(=S)Nc2cccc(OC)c2)c2ccccc21 do in these assays?
TDP43 rescue: 16µM; aSyn yeast inh: 22µM; Abeta yeast res: inconclusive; FUS yeast rescue: inactive

What do the screens show for `CN(C)CCNc1ncnc2c1ncn2[C@H]1CN(CCc2ccccc2)C[C@@H](CO)O1`?
TDP43 rescue: inconclusive; aSyn yeast inh: inactive; Abeta yeast res: inactive; FUS yeast rescue: inactive

What do the screens show for `Cc1ccccc1NC(=S)NCCSc1ccc(Cl)cc1`?
TDP43 rescue: 18µM; aSyn yeast inh: inactive; Abeta yeast res: inactive; FUS yeast rescue: inactive

How did CCc1nn(CCCC(=O)NC2CCCCC2C)c(=O)c2cc3occc3n12 (centres undefined) do in these assays?
TDP43 rescue: 22.4µM; aSyn yeast inh: inactive; Abeta yeast res: inactive; FUS yeast rescue: inactive

Results for CC(=O)Nc1ccc(NC(=O)C2Cc3c(-c4cccc(C(C)=O)c4)ccnc3O2)cc1 (centres undefined) ?
TDP43 rescue: inactive; aSyn yeast inh: inactive; Abeta yeast res: inactive; FUS yeast rescue: inactive

What do the screens show for `O=C(CSc1nc(=O)n(CCCN2CCOCC2)c2c1CCC2)Nc1ccc([N+](=O)[O-])cc1`?
TDP43 rescue: inactive; aSyn yeast inh: inactive; Abeta yeast res: inactive; FUS yeast rescue: inactive

How did O=C(NCc1ccc(F)cc1)C(c1ccccc1)c1ccccc1 do in these assays?
TDP43 rescue: inactive; aSyn yeast inh: inactive; Abeta yeast res: inactive; FUS yeast rescue: inactive

What do the screens show for `CC(C)C[C@H]1COCCS(=O)(=O)N1Cc1cccc(C(F)(F)F)c1`?
TDP43 rescue: 14µM; aSyn yeast inh: inactive; Abeta yeast res: inactive; FUS yeast rescue: inactive

How did Cc1ccc(S(=O)(=O)NCCC(=O)OCc2ccc([N+](=O)[O-])cc2)cc1C do in these assays?
TDP43 rescue: 20µM; aSyn yeast inh: inactive; Abeta yeast res: inactive; FUS yeast rescue: inactive

What do the screens show for `COC(=O)c1sc(S(=O)(=O)Nc2ccc(C)cc2)c(C(=O)OC)c1C`?
TDP43 rescue: 20µM; aSyn yeast inh: inactive; Abeta yeast res: inactive; FUS yeast rescue: inactive

Results for CCOc1nc(NC2CCCC2)nc(N2CCC(C)CC2)n1 ?
TDP43 rescue: 18µM; aSyn yeast inh: inactive; Abeta yeast res: inconclusive; FUS yeast rescue: inactive

How did Cc1cc(S(=O)(=O)NCCCN2CCOCC2)c(C)cc1Cl do in these assays?
TDP43 rescue: inactive; aSyn yeast inh: inactive; Abeta yeast res: inactive; FUS yeast rescue: inactive

How did O=C(c1cc(COc2ccc(F)cc2Cl)on1)N1CCSCC1 do in these assays?
TDP43 rescue: inconclusive; aSyn yeast inh: inactive; Abeta yeast res: inactive; FUS yeast rescue: inactive

What do the screens show for `CNc1nc(N)c([N+](=O)[O-])c(Nc2ccccc2)n1`?
FUS yeast rescue: inactive

How did c1ccc(CN2CCN(CCOCCOc3ccc4c(c3)CCC4)CC2)cc1 do in these assays?
TDP43 rescue: inactive; aSyn yeast inh: inactive; Abeta yeast res: inactive; FUS yeast rescue: inactive

Results for COCCOC1CCN(C(=O)c2cc(COc3ccc(F)cc3F)on2)CC1 ?
TDP43 rescue: inactive; aSyn yeast inh: inactive; Abeta yeast res: inactive

What do the screens show for `CCNc1nc(NC(C)C)nc(SCCOC(=O)c2ccccc2)n1`?
TDP43 rescue: 13µM; aSyn yeast inh: inactive; Abeta yeast res: inactive; FUS yeast rescue: inactive

How did O=C(COc1ccc(Br)cc1Cl)c1ccc[nH]1 do in these assays?
TDP43 rescue: 20µM; aSyn yeast inh: inactive; Abeta yeast res: inactive; FUS yeast rescue: inactive
